Data on 15 compounds can be found in PubChem BioAssay (NCATS).

Assay [1] is described as follows: Viability qHTS for spleen associated tyrosine kinase inhibitor (SYKi) naive MV4-11 cells (AID 1963823). Further: nearly all actives have a fitted effect of over 40% in size. In outline:
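Cells: MV4-11, SYK inhibitor naive, 500 per well. Treatment: library compounds, 72 hr, 37 C, 5% CO2. Read-out: CellTiter-Glo luminescence after 10 min RT.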
A general note: Quantitative high-throughput screening tests each substance at several concentrations.

Assay [2] can be described thus: Viability qHTS for spleen associated tyrosine kinase inhibitor (SYKi) drug resistant MV4-11 cells (AID 1963824). Further: nearly all actives have a fitted effect of over 35% in size. In outline:
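SYK inhibitor-resistant MV4-11 AML cells, 500 per well, added to predispensed compounds and incubated 72 hr at 37 C, 5% CO2. Viability measured by CellTiter-Glo luminescence after 10 min at room temperature.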

Values joined by “and” are separate entries in the source; they are usually repeats but may differ in a detail not shown here. Equal values may be shown once. Inconclusive results are not listed. Values without a mark were called inactive. Active and inactive are the calls of the source. The call rests on the fitted dose curve; in most records, active means well fitted cell-killing curve with a large enough effect; inconclusive means small, poorly fitted or top-dose-only effect, or effect the other way; inactive means no such curve, though single readings can be large or run the other way.
Potency means the concentration at half of the fitted maximal effect.

`C=CC(C)(CC/C=C(\C)CC/C=C(\C)CC(O)/C=C(\C)C(=O)O)O[C@@H]1O[C@H](CO)[C@@H](O)[C@H](O)[C@H]1O[C@@H]1O[C@H](CO)[C@@H](O)[C@H](O)[C@H]1O` (stereo not given in full): the Potency result in assay [1] and in assay [2] was “inactive” in each case.

Consider `O=c1[nH]c2ccccc2n1CCCN1CCN(C(c2ccccc2)c2ccccc2)CC1`, for which the figures for the Potency in assay [1] and in assay [2] were 15 µM (active) and 11.9 µM (active), respectively.

As to `C=C(C(=O)O)C1CCC2(C)CCC(O)C(=C)C2C1` (stereo not given), the Potency result in assay [1] and in assay [2] was “inactive” in each case.

Take `Cc1ccc(C2(C(=O)N3CCC(n4nc(-c5ccccc5)oc4=O)CC3)CC2)cc1`: the Potency result in assay [1] and in assay [2] was “inactive” each time.

Consider `CCNC(=O)[C@@H]1CCCN1C(=O)[C@H](CCCN=C(N)N)NC(=O)[C@H](CC(C)C)NC(=O)[C@@H](C)NC(=O)[C@H](Cc1ccc(O)cc1)NC(=O)[C@H](CO)NC(=O)[C@H](Cc1c[nH]c2ccccc12)NC(=O)[C@H](Cc1cnc[nH]1)NC(=O)[C@@H]1CCC(=O)N1`, for which the Potency result in assay [1] and in assay [2] was “inactive” throughout.

Consider `Cc1c(NC(=O)c2cc3c(s2)CCCC3)cccc1-c1cn(C)c(=O)c(Nc2ccc(C3C(=O)N(C)CCN3C)cc2)n1` (stereo not given), for which the Potency in assay [1] is 20.6 µM (active) and 20.9 µM (active); in assay [2] it was 7.31 µM (active) and 16.6 µM (active).

For the compound `CC(C)c1cc(C(=O)N2CC[C@@H](NC(=O)C3CC3)C2)n[nH]1`, the Potency entry in assay [1] and in assay [2] was “inactive” throughout.

Turning to `CC1=C2C(=O)C=C(CO)C2C2OC(=O)C(CS(=O)(=O)O)C2C(OC(=O)Cc2ccc(O)cc2)C1` (stereo not given), the Potency result in assay [1] and in assay [2] was “inactive” in each case.

Consider `O=C1NC2CCCCN2C12CCN(CCCN1c3ccccc3CCc3ccc(Cl)cc31)CC2` (stereo not given), for which the Potency in assay [1] is 10.3 µM (active); in assay [2] it was 4.61 µM (active).

In the case of `CC1(C)CC[C@]2(C(=O)O[C@@H]3O[C@H](CO[C@@H]4O[C@H](CO)[C@@H](O)[C@H](O)[C@H]4O)[C@@H](O)[C@H](O[C@@H]4O[C@H](CO)[C@@H](O)[C@H](O)[C@H]4O)[C@H]3O)[C@H](O)C[C@]3(C)C(=CCC4[C@@]5(C)CC[C@H](O[C@@H]6OC[C@@H](O)[C@H](O)[C@H]6O)[C@@](C)(C(=O)O)C5CC[C@]43C)[C@@H]2C1` (stereo not given in full), the viability (% of control) in assay [1] is 67.4% [at 9.25 µM]. In addition, the viability, % of control in assay [2] is 65.4% [at 9.25 µM].

Consider `CC(O)C1NC(=O)C2CCCN2C1=O` (stereo not given), for which the Potency entry in assay [1] and in assay [2] was “inactive” throughout.

On to `C=C1C(=O)OC2C(OC(=O)C=C(C)C)C(C)=C3C(=O)C=C(C)C3C(O)C12` (stereo not given), for which the Potency in assay [1] is 2.02 µM (active); in assay [2], 1.61 µM (active).

As to `O=C(OC[C@@]1(O)CO[C@@H](O[C@H]2[C@H](Oc3ccc(O)cc3)O[C@H](CO)[C@@H](O)[C@@H]2O)[C@@H]1O)c1ccc(O)cc1`, the Potency result in assay [1] and in assay [2] was “inactive” in each case.

For the compound `CCN(CC)C(=O)C(c1ccccc1)N1CCN(c2ccc(NC(=O)c3ccccc3-c3cccnc3)cc2F)CC1` (stereo not given), the Potency entry in assay [1] and in assay [2] was “inactive” throughout.

Turning to `CCC/C=C/C(=O)O[C@H]1CC(C)(C)CC2[C@]13[C@H](O)O[C@@]21CCC2[C@@]4(C)CC[C@H](O[C@@H]5O[C@H](C(=O)O)[C@@H](O)[C@H](O[C@@H]6O[C@H](CO)[C@H](O)[C@H](O)[C@H]6O[C@@H]6O[C@@H](C)[C@H](O)[C@@H](O)[C@H]6O[C@@H]6OC[C@](O)(CO)[C@H]6O)[C@H]5O[C@@H]5O[C@H](CO)[C@H](O)[C@H](O)[C@H]5O)C(C)(C)C4CC[C@@]2(C)[C@]1(C)C[C@H]3OC(C)=O` (stereo not given in full), in assay [1], the viability (% of control) is 57.2% [at 9.25 µM]. Moreover, the viability, % of control in assay [2] is 66.3% [at 9.25 µM].
